Assay results taken from ChEMBL document CHEMBL4513216, “Probing the Open Global Health Chemical Diversity Library for Multistage-Active Starting Points for Next-Generation Antimalarials” (ACS Infect Dis, 2020).
Among all 65,000 compounds or so, about 2,100 (3.2%) showed an effect of 50% or more. The median lay at about -52%. Only a selection was taken, and strong results are over-represented in it overall.

What follows are compounds tested on Plasmodium falciparum (assay: Screen against P. falciparum Asexual Blood Stage (ABS), at 5uM). Conditions: tested at 5 uM.
Format: functional, Dd2

Row | Structure (SMILES) | INHIBITION [%]
1 | COc1ccccc1-c1ncc(CN2CCCC[C@H](N(C)C)C2)s1 | 70.3
2 | CN(C)c1ncc2c(n1)C1(CCN(Cc3cccnc3)C1)COC2 (configuration not stated) | -4.75
3 | CC(C)c1nccc([C@H]2C[C@@H]3CCN(Cc4ccco4)C[C@H]3O2)n1 | -19.7
4 | COc1ccc(C(NCc2cccc(O)c2)C2CC2)cc1 (configuration not stated) | 83.6
5 | COc1ccc(CCN)cc1-c1ccc(S(C)(=O)=O)cc1 | 21.8
6 | Cc1cc(NC2CC3(CCN(Cc4csc(C)n4)C3)C2)ncn1 (configuration not stated) | -142
7 | COCCN1CCC2(COCc3cnc(N4CCOCC4)nc32)C1 (configuration not stated) | -18.1
8 | Cc1ccc2[nH]c(C3CCN(C)CC3)nc2c1 | -40.2
9 | c1cc(N2CCC(CN3CCOCC3)CC2)c2sccc2n1 | 92.3
10 | COc1cccc(-n2ccc3nc(N4CCCC4)ncc3c2=O)c1 | 91.7
11 | COC(=O)NCC(=O)NCC(C)(C)c1cccc(Br)c1 | 84.6
12 | O=C(N[C@H]1COC[C@@H]1N1CCCC1)c1c[nH]nc1C1CCCCC1 | -18.2
13 | O=C(NCc1ccccn1)[C@H]1COC[C@H]2CN(CC3CC3)C[C@H]21 | -35.7
14 | CC(C)(C)c1nc(CNC2CCCN(c3cccnn3)C2)no1 (configuration not stated) | 83
15 | O=S(=O)(C1CC1)N1CCC2(CCCN(Cc3ccccn3)C2)CC1 | -22.4
16 | Cc1cccc(CN2CC[C@@H]3[C@@H]2CCN3C(=O)c2cc(C)on2)n1 | -95.7
17 | O=C1CSC(c2ccc3c(c2)OCO3)c2cnn(C3CCCCC3)c2N1 (configuration not stated) | -33
18 | CCCN1CCN(C(=O)Cc2nc(-c3ccco3)oc2C)CC1 | -36.9
19 | CC(C)(C)NC(=O)CNc1ccc(C#N)c(C(F)(F)F)c1 | -31.3
20 | CC(C)[C@@H]1CN(C(=O)C2(c3ccccc3)CCN(C)CC2)C[C@H]1C(=O)O | -65.7
21 | CCc1cc(CN2C[C@@H]3CC[C@H]2CN(C2Cc4ccccc4C2)C3)on1 | 88.2
22 | CN1CCN(Cc2ccccc2CNC(=O)c2cc(Br)ccc2F)CC1 | 77.5
23 | Nc1ncccc1CN1C[C@H]2CC[C@@H](C1)N(CC1CC1)C2=O | -61.3
24 | CC/C=C(/C)C(=O)NS(=O)(=O)c1ccc(C#N)c(C(F)(F)F)c1 | -159
25 | Cc1cccc(Nc2ccc(C3CCCCN3)cn2)n1 (configuration not stated) | 81.4
26 | CN(C)CCN1CCN(Cc2cccs2)Cc2cccnc21 | 77.1

Row | Structure (SMILES) | INHIBITION [%]
27 | O=C(NCc1cccnc1)Nc1cc(C(F)(F)F)c[nH]c1=O | 79
28 | COc1cccc(Cn2cc(C3=CCN(CCO)CC3)cn2)c1 | 54.2
29 | CCn1ncc(CN2CCCC(C(=O)c3ccc(Cl)cc3)C2)c1C (configuration not stated) | 70.5
30 | O=C1N(Cc2cccnc2)CCC12CCCNC2 (configuration not stated) | -85.5
31 | Fc1cccnc1O[C@@H]1CN(Cc2ccco2)[C@@H]2CCCO[C@@H]21 | -48.2
32 | COCCn1ccc2c(C(=O)NC3CN4CCC3CC4)cccc21 (configuration not stated) | -19.8
33 | CS(=O)(=O)N1CCO[C@@H]2CN(Cc3ccncc3)C[C@@H]2C1 | -25.9
34 | O=C(CC1CC1)N[C@@H]1CN(Cc2ccncc2)C[C@@H]2CCCO[C@@H]21 | -86.8
35 | COc1ccccc1CN(C)C(=O)CN1CC(n2nc(C)cc2C)C1 | 78.2
36 | Cc1noc(C)c1CN1C[C@H]2CNC[C@H]2C1 | 9.33
37 | COc1cc(C2SCC(=O)Nc3[nH]ncc32)cc(OC)c1OC (configuration not stated) | -200
38 | CC(C)N1[C@H](Cn2cncn2)C[C@@H]2CN(c3ncccn3)CC[C@@H]21 | -58.2
39 | CCc1noc(C(C)N2CCNCC2)n1 (configuration not stated) | -31.4
40 | COCCNC(=O)C[C@@H]1COC[C@H]2CN(Cc3cccnc3)C[C@@H]12 | -103
41 | Cc1ccccc1CC(=O)N1C[C@@H]2CC[C@H]1CN(Cc1cccnc1)C2 | -11.4
42 | Cc1noc(C)c1CN1CC[C@H]2C[C@H](c3nccs3)O[C@@H]2C1 | -8.14
43 | COc1ccc(NC(=O)CCN2CC=C(c3cnn(C)c3)CC2)c(C)c1 | -33.1
44 | CCOCCN1C[C@H](C(=O)Nc2cccnc2)[C@@H]2CCO[C@@H]2C1 | -9.46
45 | c1cc(CN2CCOCC3(CCN(C4CCOCC4)C3)C2)ccn1 (configuration not stated) | -38.5
46 | COc1cc(CNCC(C)O)cc(Cl)c1OCc1ccc(C)cc1 (configuration not stated) | 73.9
47 | O=C(Nc1ccccc1)[C@H]1CN2CCC1C[C@@H]2Cn1cc(CO)nn1 (some centres not stated) | -50.4
48 | CCCN1CCC2(Cc3ccccc3NC2=O)C1 (configuration not stated) | -3.59
49 | COc1ccc(CN2CC[C@@H](O)[C@@H]2Cc2ccccc2)cc1 | 80.7
50 | CCC(CNC(=O)CNC(C)=O)Oc1cccc(F)c1 (configuration not stated) | 85
51 | CN1CCC(C2CCN(Cc3cccc(-n4cccn4)c3)CC2)C1 (configuration not stated) | 85.7
52 | Cc1cc(CN2C[C@@H]3COC[C@]3(CNC(=O)N3CCCC3)C2)no1 | -22.5

Row | Structure (SMILES) | INHIBITION [%]
53 | c1cnc(N2CCO[C@H]3CN(Cc4ccsc4)C[C@H]32)nc1 | 35.9
54 | Cn1nc(C2CC2)c2c1NC(=O)CC2c1cc(CN2CCCC2)cs1 (configuration not stated) | 81.9
55 | CCC(CN1CCN(C)CC1)NC(=O)C1(c2cccc(F)c2)CC1 (configuration not stated) | 77.1
56 | CN(C)C(=O)CN1CCN(c2ncccn2)[C@@H]2CS(=O)(=O)C[C@@H]21 | -100
57 | Cc1cnc(N2CCCC3(CCCN(C)C3)C2)nc1 (configuration not stated) | -9.73
58 | O=C1Nc2ccccc2CC12CCN(CCO)C2 (configuration not stated) | -93.6
59 | Cc1sc2nc(C(F)(F)F)nc(N3CCCN(C)CC3)c2c1C | 76.1
60 | Clc1ccccc1C1(c2ccnc(-c3ccncc3)n2)CCNCC1 | 83.6
61 | CC1CN(CCc2ccncc2)CCO1 (configuration not stated) | -107
62 | CC(=O)NC(C)C(=O)NCc1ccc(N2CCNC(=O)C2)cc1 (configuration not stated) | -4.19
63 | N#Cc1cccc(N2CCCC3(CNCCO3)C2)n1 (configuration not stated) | -104
64 | CCNc1ccnc(CN2CCCC2C(=O)Nc2nccs2)c1 (configuration not stated) | 95.1
65 | O=C(Cc1ccccc1)N1CCN(CC(O)c2ccc(F)cc2)CC1 (configuration not stated) | -118
66 | O=C(NCCCOCC1CC1)Nc1ccc(-n2cncn2)c(F)c1 | 88.3
67 | O=C(Nc1cccnc1)[C@H]1C[C@@H]2CCN(Cc3nccs3)C[C@@H]2O1 | -177
68 | Cc1nnsc1CN1C[C@@H]2CC[C@H]1CN(Cc1ccccn1)C2 | -2.06
69 | Cc1cc(S(=O)(=O)N2C[C@H](C3CC3)[C@@H](N)C2)c(C)s1 | 86.1
70 | NCC1Cc2cc(-c3nccc(N4CCC(O)CC4)n3)cc(Cl)c2O1 (configuration not stated) | 80.6
71 | Cc1ccc2[nH]c(-c3cn(C4CCNCC4)nn3)nc2c1C | 85.5
72 | CNC(=O)[C@@H]1CN(Cc2ccccc2)C[C@H]1C(=O)c1ccc(F)cc1 | -109
73 | Cc1cc(N(C)CCOc2ccccc2F)nc(N)n1 | 85.3
74 | Cc1cnn(CC2CCN(CC(O)c3ccccc3Cl)CC2)c1 (configuration not stated) | 78
75 | O=C(N[C@@H]1CN(Cc2ccccn2)[C@@H]2COC[C@@H]21)C1CCC1 | -89.5
76 | CN(C)c1nc(N)nc(CN2CCC(c3ccccc3)CC2)n1 | 80.4
77 | Cc1noc(C)c1CN1C[C@H](OCC2CC2)[C@H]2COC[C@H]21 | -54.7
78 | O=C(Cn1ccc2c(Cl)cccc21)N1CCC2(CC1)OCCO2 | -85.8

Row | Structure (SMILES) | INHIBITION [%]
79 | CC(C)c1cc(C(=O)N2CCN(C)[C@@H]3CS(=O)(=O)C[C@@H]32)no1 | -14.6
80 | O=C(Cc1cccs1)N1CC[C@H]2[C@H]1CCN2Cc1cccnc1 | 19.8
81 | Cc1noc(C)c1CN1CC2(CCCCN2C)CC1=O (configuration not stated) | -15.4
82 | CCCOc1ccccc1C(N)CC(C)C (configuration not stated) | 75.1
83 | CCc1noc(CN2CCOC3(CCCC3)C2)n1 | -159
84 | CN(C)C(=O)C1OC2(CCNCC2)c2ccccc21 (configuration not stated) | -73
85 | c1cnc(N2CCOC3(COCCN(Cc4cc[nH]n4)C3)C2)nc1 (configuration not stated) | -27.9
86 | COc1ccccc1C1CNC(=O)c2nc(-c3ncc[nH]3)[nH]c2C1 (configuration not stated) | 89.1
87 | Cc1c(C(=O)O)nnn1Cc1cccc(C(F)(F)F)c1 | -66.5
88 | CN1[C@@H]2CC[C@H]1CN(C(=O)c1ccc(-c3ccccc3)[nH]1)CC2 | 79.7
89 | Cc1nccc([C@H]2C[C@@H]3CCN(Cc4ccco4)C[C@H]3O2)n1 | -9.96
90 | COCC1CC2(CCN(Cc3ccncc3)CC2)CN1C(C)C (configuration not stated) | -68
91 | Fc1cnccc1CN1CCC2(CCN2c2ncccn2)C1 (configuration not stated) | -10.7
92 | Cc1cnccc1CN1CC[C@H](Oc2cccc(F)c2)[C@@](C)(O)C1 | 80.2
93 | CCc1ccc(OCC(=O)N2CCN(CC)CC2)cc1 | -123
94 | CC[C@H]1CN2CC[C@H]1C[C@@H]2CNCc1ccc(N(C)C)cc1 | 62.8
95 | CN1CCC(c2cncc(Cl)n2)CC1 | -28.5
96 | CN1CCO[C@H]2CN(C(=O)c3ccoc3)C[C@H]21 | -144
97 | CN(C)CCN(CC1CCCO1)C(=O)Cc1cn2ccccc2n1 (configuration not stated) | -90.1
98 | COCCN1CCC12CCN(C(=O)c1ccc(C)nc1)C2 (configuration not stated) | -172
99 | O=C(Nc1ccc(Cl)cn1)c1cncc(C2CCNCC2)n1 | 70
100 | COCC(=O)NC(C)Cc1cccc(OC)c1 (configuration not stated) | -118
101 | Cc1cc(C)c(CNc2ncnc3c2cnn3C)c(=O)[nH]1 | -55.6
102 | COCCc1ncc(CN2CCCC(C(=O)c3ccccc3)C2)cn1 (configuration not stated) | -145
